This is an account of results in the supplement of paper PMC9262897, “Low-cost anti-mycobacterial drug discovery using engineered E. coli” (Nature Communications, 2022).

Common to all, as to test: growth (OD600 after 10 h); higher = more growth (less inhibition)
The test system of test [1] is E. coli TESEC Alr+ wild-type control. The settings on record: compound 0.1 mM; raw OD600 reference: median of DMSO wells 0.241, cell-free background 0.041. The protocol: (§1)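 TESEC Mtb Alr E. coli, or the Alr+ wild-type control, in 384-well plates with Prestwick library compounds at 0.1 mM and 1% DMSO, across arabinose induction levels of 1E3 to 1E7 nM. Growth is read as OD600 after 10 h at 37 °C in triplicate biological replicates.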

The test system of test [2] is E. coli TESEC Mtb Alr. The settings on record: compound 0.1 mM. The protocol:
as §1

The test system of test [3] is E. coli TESEC Mtb Asd. Conditions: compound 0.1 mM. The protocol:
(§2)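 TESEC E. coli strains in which the native enzyme is deleted and replaced by arabinose-inducible Mtb Asd, DapB, CysH or TrpD, each grown in its selective medium. Strains were screened against the Prestwick library at 0.1 mM and 1% DMSO in 384-well format at low and high arabinose induction. Growth is read as OD600 after 10 h in triplicate.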

Test [4] concerns E. coli TESEC Mtb DapB. Conditions: compound 0.1 mM. The protocol: as §2
Test [5] relates to E. coli TESEC Alr+ wild-type control. Conditions: compound 0.1 mM; raw OD600 reference: median of DMSO wells 0.49, cell-free background 0.052. As to the method: (§3)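 TESEC Mtb Alr E. coli (ΔaraC ΔtolC ΔentC Δalr ΔdadX, arabinose-inducible Mtb Alr) or the Alr+ wild-type control strain, grown in defined M9-fructose medium without D-alanine in 96-well plates with Prestwick library compounds at 0.1 mM and 1% DMSO. Low Alr induction is 0.1 µM arabinose and high induction is 10 mM arabinose.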

Test [6] has as its system E. coli TESEC Mtb Alr. Conditions: compound 0.1 mM. As to the method:
as §3
The source holds these as a separate data set.

The mark [7] stands for this setting: arabinose 1000 nM, raw OD600 reference: median of DMSO wells 0.294, cell-free background 0.041.
Where [8] appears, read: arabinose 10000 nM, raw OD600 reference: median of DMSO wells 0.264, cell-free background 0.041.
The mark [9] stands for this setting: arabinose 100000 nM, raw OD600 reference: median of DMSO wells 0.201, cell-free background 0.041.
Where [10] appears, read: arabinose 1000000 nM, raw OD600 reference: median of DMSO wells 0.193, cell-free background 0.041.
The mark [11] stands for this setting: arabinose 10000000 nM, raw OD600 reference: median of DMSO wells 0.146, cell-free background 0.041.
[12] abbreviates: arabinose induction (level): High, raw OD600 reference: median of DMSO wells 0.331, cell-free background 0.041.
The mark [13] stands for this setting: arabinose induction (level): Low, raw OD600 reference: median of DMSO wells 0.417, cell-free background 0.041.
The mark [14] stands for this setting: arabinose induction (level): High, raw OD600 reference: median of DMSO wells […], cell-free background 0.041.
The mark [15] stands for this setting: arabinose induction (level): Low, raw OD600 reference: median of DMSO wells 0.227, cell-free background 0.041.
Where [16] appears, read: arabinose 100 nM, raw OD600 reference: median of DMSO wells 0.413, cell-free background 0.052.
Setting [17] is: arabinose 10000000 nM, raw OD600 reference: median of DMSO wells […], cell-free background 0.052.

Counter-ions that a name gives are not always drawn. ± gives the standard deviation of the averaged measurements.

With `COc1ccnc(C[S+]([O-])c2nc3cc(OC(F)F)ccc3[nH]2)c1OC` (configuration not stated) [Pantoprazole sodium], the growth in test [1] was found to be 0.168 ± 0.0022; in test [2] (setting [7]), 0.218 ± 0.0049; in test [2] (setting [8]), 0.28 ± 0.0076; in test [2] (setting [9]), 0.18 ± 0.011; in test [2] (setting [10]) it was 0.119 ± 0.0037; in test [2] (setting [11]) it was 0.137 ± 0.0065. Also, the growth in test [3] (setting [12]) is 0.308 ± 0.1; in test [3] (setting [13]) it was 0.296 ± 0.057; in test [4] (setting [14]), 0.189 ± 0.0071; in test [4] (setting [15]), 0.194 ± 0.018; in test [5], 0.451 ± 0.013; in test [6] (setting [16]), 0.399 ± 0.011. Also, in test [6] (setting [17]), the growth came out at 0.291 ± 0.022.

`CC[N+](CC)(CC)CCOc1cccc(OCC[N+](CC)(CC)CC)c1OCC[N+](CC)(CC)CC` [Gallamine triethiodide]: the growth is 0.245 ± 0.011 in test [1]; 0.308 ± 0.014 in test [2] (setting [7]); 0.2806 ± 0.0014 in test [2] (setting [8]); 0.233 ± 0.017 in test [2] (setting [9]); 0.191 ± 0.0068 in test [2] (setting [10]); 0.1674 ± 0.00091 in test [2] (setting [11]). The growth in test [3] (setting [12]) amounted to 0.233 ± 0.013; in test [3] (setting [13]), 0.368 ± 0.033; in test [4] (setting [14]), 0.19 ± 0.011; in test [4] (setting [15]), 0.251 ± 0.037; in test [5], 0.475 ± 0.062; in test [6] (setting [16]), 0.4196 ± 0.0011. In addition, the growth in test [6] (setting [17]) turned out to be 0.372 ± 0.017.

As to `CN[C@@H]1[C@H](O)[C@H](NC)[C@H]2O[C@@]3(O)C(=O)C[C@@H](C)O[C@H]3O[C@@H]2[C@H]1O` [Spectinomycin dihydrochloride], the growth in test [1] was determined as 0.0517 ± 0.00091; in test [2] (setting [7]), 0.0841 ± 0.0062; in test [2] (setting [8]), 0.0632 ± 0.0013; in test [2] (setting [9]) it was 0.075 ± 0.0085; in test [2] (setting [10]), 0.0512 ± 0.00079; in test [2] (setting [11]), 0.05437 ± 0.00031. Besides, the growth in test [3] (setting [12]) was determined as 0.0788 ± 0.0045; in test [3] (setting [13]) it was 0.0788 ± 0.0017; in test [4] (setting [14]) it was 0.0987 ± 0.0037; in test [4] (setting [15]), 0.104 ± 0.013; in test [5], 0.228 ± 0.023; in test [6] (setting [16]), 0.308 ± 0.021. The compound also registered a growth in test [6] (setting [17]) of 0.0979 ± 0.014.

With `Nc1ncnc2c1ncn2C1OC(COP(=O)(O)O)C(O)C1O` (configuration not stated) [Adenosine 5'-monophosphate monohydrate], the growth came out at 0.26 ± 0.015 in test [1]; 0.32 ± 0.013 in test [2] (setting [7]); 0.2658 ± 0.0011 in test [2] (setting [8]); 0.237 ± 0.021 in test [2] (setting [9]); 0.175 ± 0.0094 in test [2] (setting [10]); 0.15 ± 0.0046 in test [2] (setting [11]). The growth in test [3] (setting [12]) amounted to 0.276 ± 0.078; in test [3] (setting [13]), 0.336 ± 0.058; in test [4] (setting [14]) it was 0.214 ± 0.0055; in test [4] (setting [15]), 0.25 ± 0.071; in test [5] it was 0.569 ± 0.09; in test [6] (setting [16]), 0.374 ± 0.033. Besides, the growth in test [6] (setting [17]) is 0.363 ± 0.013.

For `O=C1CCc2ccc(OCCCCN3CCN(c4cccc(Cl)c4Cl)CC3)cc2N1` [Aripiprazole], the growth amounted to 0.171 ± 0.013 in test [1]; 0.243 ± 0.021 in test [2] (setting [7]); 0.298 ± 0.02 in test [2] (setting [8]); 0.15 ± 0.005 in test [2] (setting [9]); 0.1175 ± 0.001 in test [2] (setting [10]); 0.159 ± 0.006 in test [2] (setting [11]). Also, the growth in test [3] (setting [12]) came to 0.21 ± 0.022; in test [3] (setting [13]), 0.391 ± 0.036; in test [4] (setting [14]), 0.177 ± 0.011; in test [4] (setting [15]), 0.213 ± 0.021; in test [5], 0.418 ± 0.077; in test [6] (setting [16]) it was 0.0572 ± 0.0048. For the same compound, the growth in test [6] (setting [17]) was 0.0531 ± 0.0021.

As to `CCCCC(C)(O)C/C=C/[C@H]1[C@H](O)CC(=O)[C@@H]1CCCCCCC(=O)OC` (mixture of isomers) [Misoprostol], the growth was 0.323 ± 0.014 in test [1]; 0.3803 ± 0.0025 in test [2] (setting [7]); 0.278 ± 0.0043 in test [2] (setting [8]); 0.474 ± 0.013 in test [2] (setting [9]); 0.193 ± 0.009 in test [2] (setting [10]); 0.22 ± 0.013 in test [2] (setting [11]). Also, the growth in test [3] (setting [12]) worked out at 0.35 ± 0.071; in test [3] (setting [13]) it was 0.44 ± 0.022; in test [4] (setting [14]), 0.332 ± 0.034; in test [4] (setting [15]), 0.311 ± 0.044; in test [5], 0.518 ± 0.094; in test [6] (setting [16]), 0.432 ± 0.0064. The compound also yielded a growth in test [6] (setting [17]) of 0.378 ± 0.013.

Consider `C#CCN(C)CCCOc1ccc(Cl)cc1Cl` [Clorgyline hydrochloride], for which the growth came to 0.14 ± 0.0066 in test [1]; 0.168 ± 0.0046 in test [2] (setting [7]); 0.175 ± 0.0062 in test [2] (setting [8]); 0.174 ± 0.0076 in test [2] (setting [9]); 0.0744 ± 0.0031 in test [2] (setting [10]); 0.133 ± 0.011 in test [2] (setting [11]). Also, the growth in test [3] (setting [12]) was 0.25 ± 0.093; in test [3] (setting [13]), 0.21 ± 0.04; in test [4] (setting [14]), 0.158 ± 0.013; in test [4] (setting [15]), 0.208 ± 0.016; in test [5] it was 0.458 ± 0.027; in test [6] (setting [16]), 0.392 ± 0.0072. This compound had a growth in test [6] (setting [17]) of 0.222 ± 0.016.

For the compound `CC(C)c1nc(CN(C)C(=O)N[C@H](C(=O)N[C@@H](Cc2ccccc2)C[C@H](O)[C@H](Cc2ccccc2)NC(=O)OCc2cncs2)C(C)C)cs1` [Ritonavir], the growth in test [1] turned out to be 0.166 ± 0.0093; in test [2] (setting [7]), 0.216 ± 0.015; in test [2] (setting [8]) it was 0.221 ± 0.025; in test [2] (setting [9]), 0.217 ± 0.012; in test [2] (setting [10]), 0.114 ± 0.0092; in test [2] (setting [11]), 0.159 ± 0.0028. Also, the growth in test [3] (setting [12]) is 0.245 ± 0.0089; in test [3] (setting [13]), 0.15 ± 0.008; in test [4] (setting [14]), 0.192 ± 0.013; in test [4] (setting [15]), 0.25 ± 0.0048; in test [5] it was 0.362 ± 0.01.
